Structures are written as SMILES. Results filed as inconclusive are left out. Calls of active or inactive are those of the source. Calls come from the whole dose curve; as a rule, active = well fitted inhibition curve with a large enough effect; inconclusive = small, poorly fitted or top-dose-only effect; inactive = no such curve, though single readings can be large or run the other way.
Potency is the fitted concentration of half-maximal effect.

The nature of this test: qHTS Screen of the MIPE 4.0 Collection Against Ewings Sarcoma (TC71) (AID 1259253). Note: nearly all actives have a fitted effect of over 40% in size. Particulars: TC71 Ewing sarcoma viability, CellTiter-Glo, 48 h; series mostly up to 45.8 µM. The source says: There is a large unmet medical need for treatments for Ewing sarcoma, a pediatric sarcoma. We sought to identify compounds that inhibited Ewing sarcoma cells in vitro with the goal to then test promising drugs in two drug combinations in vitro to look for synergistic drug combinations. Promising combinations would then proceed to additional validation, including in vivo testing.
Using the NCATS developed oncology compound library called the Mechanism of Interrogation Plate (MIPE), four Ewing sarcoma cell lines were evaluated (TC32, TC71, RDES, EW8). Compounds, in a 12-point titration series, were incubated with cells for 48 hours and the read out was cell viability (CellTiter-Glo from Promega). These initial experiments were used to select appropriate concentrations of each single agent for subsequent two-drug matrix combinations such that the concentrations in the matrices would span both activity and non-activity.
Cells, in the log phase of growth, were seeded in 5 uL of RPMI plus 5% FBS, […] L-glutamine, 100 U/ml penicillin and 100 ug/ml streptomycin into 1536-well solid-bottom white tissue culture treated Greiner Bio One Plates (789173-F) using a MultiDrop Combi (Thermofisher Scientific) dispenser and a small sterile cassette. One column was media alone to be used as a :"no cells" control. The plates were then covered with sterilized stainless steel gasketed lids from Kalypsys. After allowing cells to attach for 4 hours, 23 nL of test compound or control (negative control DMSO and positive control 9.2 uM Bortezomib-final) were added from a 1536-well polypropylene compound source plate to each well using a 1536 head pin tool from Kalypsys. Cells were then incubated for 48 hours at 37C, 95% relative humidity and 5% CO2. After 48 hours, plates were removed from the incubator and 3 uL of CellTiter-Glo (Promega) was added using an Aurora Flying Reagent Dispenser Bioraptor. Plates were incubated at room temperature for 10 minutes prior to reading the luminescence on the Viewlux (PerkinElmer). The relative luciferase units are used to calculate the percent activity using the activity of DMSO in the cells and no cells columns for normalization of no inhibition and full inhibition respectively.
Background: Quantitative high-throughput screening tests each substance at several concentrations.
As to `CCCCc1ccc(NS(=O)(=O)c2ccc(C)c(C(=O)N3CCN(c4cccc(C)c4C)CC3)c2)cc1`, the Potency is 20.9 µM (active). For `CN1c2ccccc2C(=O)N2CCc3c([nH]c4ccccc34)C21` (stereo not given) the value was 23.5 µM (active). Take `CN(C(Cc1ccc(OS(=O)(=O)c2cccc3cnccc23)cc1)C(=O)N1CCN(c2ccccc2)CC1)S(=O)(=O)c1cccc2cnccc12` (stereo not given): the Potency was 18.7 µM (active). The result for `CN(C)CCOc1ccc(-c2nc(-c3ccc4c(c3)CCC4=NO)c(-c3ccncc3)[nH]2)cc1` reads 26.4 µM (active); that for `OC(c1cc(C(F)(F)F)nc2c(C(F)(F)F)cccc12)C1CCCCN1` (stereo not given), 20.9 µM (active); that for `C[C@@H]1[C@H](C)CC[C@]2(C(=O)O)CC[C@]3(C)C(=CC[C@@H]4[C@@]5(C)CC[C@H](O)C(C)(C)[C@H]5CC[C@]43C)[C@@H]12`, 1.71 µM (active). The result for `O=C(Nc1ccc(OC(F)(F)F)cc1)c1sccc1NCc1ccnc2ccccc12` reads 16.6 µM (active); that for `Cc1ccc2c(=O)c3cccc(CC(=O)O)c3oc2c1C`, 18.7 µM (active); that for `O=C(NCCCCN1CCOCC1)c1cc2ccccc2o1`, “inactive”. The result for `CC(C)n1c(C=C[C@H](O)C[C@H](O)CC(=O)O)c(-c2ccc(F)cc2)c2ccccc21` reads 3.32 µM (active); that for `COc1cc([C@H]2Oc3cc([C@H]4Oc5cc(O)cc(O)c5C(=O)[C@H]4O)ccc3O[C@H]2CO)ccc1O`, 14.8 µM (active); that for `O=C(Nc1ncc(SCCN2CCCC2)s1)[C@]1(c2ccc(S(=O)(=O)C3CC3)cc2)C[C@@H]1C1CCCCC1`, 23.5 µM (active). Take `CN(C)CC[C@H](CSc1ccccc1)Nc1ccc(S(=O)(=O)NC(=O)c2ccc(N3CCN(Cc4ccccc4-c4ccc(Cl)cc4)CC3)cc2)cc1[N+](=O)[O-]`: the Potency is 16.6 µM (active). For `CCC(=C(CC)c1ccc(O)cc1)c1ccc(O)cc1` the value was 26.4 µM (active). The result for `Cc1cccc(Nc2nc(N[C@@H]3CCCC[C@H]3N)ncc2C(N)=O)c1` reads 18.7 µM (active).

As to `CCCCCCCCCCCCCC(=O)N[C@H](CO)[C@H](O)c1ccc([N+](=O)[O-])cc1`, the Potency result is “inactive”. On to `CCOC(=O)[C@H]1O[C@H]1C(=O)N[C@@H](CC(C)C)C(=O)NCCC(C)C`, for which the Potency is 2.96 µM (active).

Take `CCCCn1c(=O)n(Cc2ccccc2F)c(=O)c2[nH]c(Cc3ccc(NC(C)=O)cc3)nc21`: the Potency is 20.9 µM (active). The result for `O=c1[nH]c(=O)n([C@H]2C[C@@H](O)[C@@H](CO)O2)cc1I` reads 5.9 µM (active). On to `CC(O)=C(C#N)C(=O)Nc1ccc(C(F)(F)F)cc1`, for which the Potency is 18.7 µM (active).

Consider `c1ccc(-c2oc3ncnc(NC[C@@H]4CCCO4)c3c2-c2ccccc2)cc1`, for which the Potency is 23.5 µM (active). For `Cc1cnc(-c2cc(N3CCN(C(=O)CCS(C)(=O)=O)CC3)ncc2Cl)c(C)c1` the value was “inactive”. The result for `Cc1cc(CS(=O)(=O)c2ccccc2)cc(OCc2ccc(CN3CCC[C@H]3CO)cc2)c1` reads 20.9 µM (active). `COc1ccc(Cn2ccc3ccc(C(=O)NO)cc32)cc1`: the Potency was 13.2 µM (active). Consider `N[C@@H](CC(=O)N1CCn2c(nnc2C(F)(F)F)C1)Cc1cc(F)c(F)cc1F`, for which the Potency was 16.6 µM (active). The result for `C[C@@H]1CCO[C@H]2Cn3cc(C(=O)NCc4ccc(F)cc4F)c(=O)c(O)c3C(=O)N12` reads 13.2 µM (active); that for `CC=C1C2C=C(C)CC1(N)c1ccc(=O)[nH]c1C2` (stereo not given), 23.5 µM (active).

Turning to `CC(C)N(CCCNC(=O)Nc1ccc(C(C)(C)C)cc1)C[C@H]1O[C@@H](n2cc(Br)c3c(N)ncnc32)[C@H](O)[C@H]1O`, the Potency is 18.7 µM (active). The result for `CCCCC(C=O)NC(=O)C(CC(C)C)NC(=O)OCc1ccccc1` (stereo not given) reads “inactive”. In the case of `C[C@@H]1[C@H](O)[C@@H](C)C=CC=CC=CC=CC=CC=CC=C[C@H](O[C@@H]2O[C@H](C)[C@H](O)[C@H](N)[C@@H]2O)C[C@@H]2O[C@](O)(C[C@@H](O)C[C@@H](O)[C@H](O)CC[C@@H](O)C[C@@H](O)CC(=O)O[C@H]1C)C[C@H](O)[C@@H]2C(=O)O`, the Potency is 0.372 µM (active). The result for `CCN1CCC(n2cc(CNc3cc(Cl)c4ncc(C#N)c(Nc5ccc(F)c(Cl)c5)c4c3)nn2)CC1` reads 18.7 µM (active). For `COc1ccc(CCC(=O)Nc2nc3ccc(Cl)cc3s2)cc1OC` the value was 18.7 µM (active). Take `C[C@@H](N)c1ccc(C(=O)Nc2ccnc3[nH]ccc23)cc1`: the Potency was 16.6 µM (active). `O=C1NC(=O)C(c2cnc3ccccn23)=C1c1cn2c3c(cccc13)CN(C(=O)N1CCOCC1)CC2`: the Potency is 23.5 µM (active). The result for `CN(CC=CC#CC(C)(C)C)Cc1cccc2ccccc12` reads “inactive”; that for `O=C(O)C1=CC(O)C(O)[C@H](O)C1` (stereo not given in full), “inactive”. For `Cc1ccc(C(=O)N(CCCN)[C@@H](c2nc3cc(Cl)ccc3c(=O)n2Cc2ccccc2)C(C)C)cc1` the value was 0.0019 µM (active); for `CCc1cc(-c2n[nH]c(C)c2-c2ccc3c(c2)OCCO3)c(O)cc1O`, 8.33 µM (active). Take `CCOc1ccccc1N=Nc1c(C)[nH]n(-c2nc(-c3ccccc3)cs2)c1=O`: the Potency was 20.9 µM (active). `CN1CCN(c2ncc(-c3cc(Cl)cc(Cl)c3Cl)c(N)n2)CC1`: the Potency is 16.6 µM (active).

The values above are taken from PubChem BioAssay (NCATS).
